{"source": "PubChem BioAssay (NCATS)", "note": "Results filed as inconclusive are left out. A number with no mark means an inactive call. Calls of active or inactive are those of the source. Calls come from the whole dose curve; as a rule, active = well fitted inhibition curve with a large enough effect; inconclusive = small, poorly fitted or top-dose-only effect; inactive = no such curve, though single readings can be large or run the other way. % is set by controls: 0 for no effect and ±100 for the full control effect; potency is the fitted concentration of half-maximal effect."}
{"assay": "Tertiary RLuc qRT-PCR qHTS assay for Zika virus inhibitors (AID 1347169); note: nearly all actives have a fitted effect of over 55% in size; for activity change, negative = inhibition: top concentration of the series differs between compounds", "conditions": "infected Vero cells, reporter luminescence, 48-72 h; series mostly up to 45.9 µM; activity change, negative = inhibition: at the top concentration", "text": "Avindra Nath, Ph.D., National Institute of Neurological Disorders and Stroke (NINDS), Bethesda, MD\nRadhakrishnan Padmanabhan, Ph.D., Georgetown University (GU), Washington D.C.\nZika Virus causes congenital defects, including microcephaly and is associated with Guillain-Barre syndrome, eningoencephalitis and myelitis in infected adult. […] Using a target-based approach, we hope to establish a screening paradigm to uncover novel, cell-active NS2B-NS3 protease (Zika Virus) specific inhibitors from NCATS' collection of small molecules using qHTS.\nFour assay panel was created to identify potential Zika Virus inhibitors. Namely, (1) GU unlinked NS2B-NS3 AMC tagged protease qHTS, (2) GU unlinked NS2B-NS3 Rhodamine tagged protease qHTS, (3) NINDS linked NS2B-NS3 AMC tagged protease qHTS, (4) NINDS linked NS2B-NS3 Rhodamine tagged protease qHTS. Identified inhibitors were re-acquired and tested against secondary confirmatory, orthogonal, and counterscreens to exclude nonspecific inhibition.\nEarly Translation Branch (ETB)\nNational Center for Advancing Translational Sciences (NCATS), Rockville, MD\nNational Institute of Health (NIH), Bethesda, Maryland\n1536-well recombinant virus ZIKV-RLuc (Cambodian) Assay:\nFor a follow-up assay, we adapted a high throughput orthogonal assay in 1536-well plate format to use the recombinant virus ZIKV-RLuc, in Vero cells. Briefly, three microL of Vero cells derived from a green monkey cell line, were dispensed Multidrop Dispenser into a solid bottom white 1,536-well plate at a concentration of 1,000 cells per well. The plate was incubated overnight in a CO2 incubator at 37 degrees C. Compounds were delivered as a 23 nL DMSO solution by Kalypsys pintool transfer. Following compound transfer, 2 microL of ZIKV-RLuc was added at an MOI of 1-2 and incubated in a CO2 incubator for 48-72 hrs at 37 degrees C. After sufficient incubation of infected cells in test plates, live cell Renilla luciferase substrate (Promega) was added. The luminescence signal was measured after 1-1.5 hrs exposure to substrate in ViewLux reader."}
{"smiles": "Cc1ccc2c(c1)C(=O)[C@]1(O)CCN(c3ccccc3)C1=N2", "activity change, negative = inhibition": "-32.2%"}
{"smiles": "CC[C@H](C)n1cc(C)c2c(C(=O)NCc3c(C)cc(C)[nH]c3=O)cc(-c3ccc(N4CCNCC4)nc3)cc21", "activity change, negative = inhibition": "-1.67%"}
{"smiles": "O=C1Nc2ccc(I)cc2C1=Cc1cc(Br)c(O)c(Br)c1", "activity change, negative = inhibition": "-1.66%"}
{"smiles": "OC(c1cc(C(F)(F)F)nc2c(C(F)(F)F)cccc12)C1CCCCN1", "note": "(centres undefined)", "Potency": "16.5 µM (active)"}
{"smiles": "CCCCC[C@H](O)C=C[C@H]1[C@H](O)CC(=O)[C@H]1CCCCCCC(=O)O", "activity change, negative = inhibition": "22.6%"}
{"smiles": "c1cc(OCCN2CCCCC2)cc(-c2n[nH]c3ccc(-c4ncn[nH]4)cc23)c1", "activity change, negative = inhibition": "21.3%"}
{"smiles": "O=S(=O)(O)c1ccc2cc(N=Nc3cc(S(=O)(=O)O)c4cccnc4c3O)ccc2c1", "Potency": "3.7 µM (active)"}
{"smiles": "O=c1cc(-c2ccc(O)c(O)c2)oc2cc(O)cc(O)c12", "activity change, negative = inhibition": "46.1% [at 3.57 µM]"}
{"smiles": "CCOC(=O)[C@H](CCc1ccccc1)N[C@@H](C)C(=O)N1CCCC1C(=O)O", "note": "(some centres undefined)", "activity change, negative = inhibition": "-5.38%"}
{"smiles": "Cc1nc(C(=O)NCC(=O)O)c(O)c2ccc(Oc3ccccc3)cc12", "Potency": "inactive"}
{"smiles": "CCCCOCCOc1nc(-c2ccc(C(=O)O)c(F)c2)sc1C", "activity change, negative = inhibition": "-12.4%"}
{"smiles": "C[C@H]1COC2=C1C(=O)C(=O)c1c2ccc2c1CCCC2(C)C", "activity change, negative = inhibition": "2.95%"}
{"smiles": "COc1cc(Cl)cn2c(-c3cccc(NC4CNC4)n3)cnc12", "activity change, negative = inhibition": "14%"}
{"smiles": "O=C(Nc1ccccc1)Nc1ccc(-c2ccc(C(=O)[C@H]3CCC[C@H]3C(=O)O)cc2)cc1", "activity change, negative = inhibition": "-21.7%"}
